Screening results (PubChem)
TRHR enhancer-1 = TRH receptor (human) allosteric enhancement. P34981. TRHR cells, fluo-8 calcium fluorescence, EC20 TRH enhancement. AID 493056. enhancement, % at 2 µM. 360,000 compounds, 0.66% hits; in the data active = enhancement above about 30%; also: 0% is about no effect
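TRHR-expressing cells loaded with fluo-8 calcium dye were read kinetically (ex 480/em 530) during compound addition, then stimulated with an EC20 of TRH (10 nM final). Enhancement of the Gq-mediated intracellular calcium response was scored.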
D1 antagonist = blocks dopamine activation of the human D1 receptor. P21728. 360,000 compounds, 3.2% hits. activity change, negative = inhibition, % at 10 µM. HEK293 TREx D1 cells, calcium flux, dopamine EC80; hits give low values; in the data active = activity change below about -30%; also: % is scaled to controls: 0 for no effect and ±100 for the full control effect
Target sequence (P21728 whole entry, looked up): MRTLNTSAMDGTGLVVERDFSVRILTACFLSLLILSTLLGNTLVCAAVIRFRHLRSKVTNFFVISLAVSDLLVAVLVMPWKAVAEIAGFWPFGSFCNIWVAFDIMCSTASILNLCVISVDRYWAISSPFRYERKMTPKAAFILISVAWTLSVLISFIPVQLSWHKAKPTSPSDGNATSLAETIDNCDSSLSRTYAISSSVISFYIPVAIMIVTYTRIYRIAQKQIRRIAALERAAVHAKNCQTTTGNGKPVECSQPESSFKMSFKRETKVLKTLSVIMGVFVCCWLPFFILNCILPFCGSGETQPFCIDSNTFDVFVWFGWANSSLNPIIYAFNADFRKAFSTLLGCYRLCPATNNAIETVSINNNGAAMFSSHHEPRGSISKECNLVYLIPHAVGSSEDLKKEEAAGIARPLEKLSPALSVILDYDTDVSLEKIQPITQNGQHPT
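Antagonism measured as reduced calcium response to an EC80 dopamine addition following 180 s compound pre-read; cells were inducible HEK293 Trex D1 plated overnight at 30 C, read kinetically at 1 cycle/sec.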
D1 potentiator = human D1 dopamine receptor positive modulation. P21728. HEK293 TREx D1 cells, calcium flux, dopamine EC20 potentiation. potentiation, % at 10 µM. 360,000 compounds, 0.036% hits; in the data active = potentiation above about 30%; also: 0% is about no effect
D1 ag = human D1 receptor agonism | P21728 | HEK293 T-REx D1 cells, calcium flux, agonist mode | activation, % at 2 µM | 360,000 compounds, 1% hits; in the data active = activation above about 30%; also: 0% is about no effect
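Tetracycline-induced HEK293 TREx D1 cells, force-coupled to calcium signalling, were dye-loaded with a no-wash calcium kit. Compound was pin-added after a 10 s baseline. Fluorescence was read kinetically at 1 cycle/s for 180 s, with calcium rises flagged as agonism.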
TRHR agonist-1 = activates the human TRH receptor; P34981; TRHR cells, calcium flux fluo-8, FDSS agonist mode; activation, % at 2 µM; 360,000 compounds, 0.18% hits; AID 493084; in the data active = activation above about 30%; also: 0% is about no effect
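Agonist-mode FDSS calcium read (Ex 480/Em 530, 1 s cycles) in 1536-well TRHR cells with fluo-8 dye, after 10-cycle baseline and 23 nL compound addition; TRH at EC20 (10 nM final) added afterwards for the enhancer phase.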
TRHR enhancer-2 = human TRH receptor allosteric enhancement confirmation. TRH receptor cell assay, enhancer confirmation qHTS. activity change, negative = inhibition, % at 46.1 µM. 970 tested, under 10 active. shares compounds with TRHR enhancer-1;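 also: compound effect scored on response to added TRH at EC20 of 10 nM; 0% is about no effect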
TRHR agonist-2 = human TRH receptor agonism confirmation. shares compounds with TRHR enhancer-1. Potency, µM (series often up to 46.1 µM), for inactives: at the highest dose activation, most hits filed as activators. TRHR-expressing cells, agonist activation read-out. 970 compounds, 8% hits; also: potency is read from the fitted curve at half-maximal effect; 0% is about no effect; nearly all actives have a fitted effect of over 75% in size
* = called active by the depositor. In the library only some 4.6% were active in any assay of this set; here they are far more common. Unless noted, calls follow the shape of the dose curve; as a rule, active = well fitted curve in the direction sought with a large enough effect; inconclusive = small, poorly fitted or top-dose-only effect, or another doubt; inactive = no such curve, though single readings can be large; an effect the other way counts as inactive or inconclusive.

CCc1ccccc1NC(=O)CN(Cc1ccccc1)S(=O)(=O)c1ccc(Br)cc1 was read as TRHR enhancer-1 -7, D1 antagonist 7, D1 potentiator 0, D1 ag 4 and TRHR agonist-1 2.
Screening CCCCn1c(=N)n(CC(=O)C(C)(C)C)c2ccccc21 returned TRHR enhancer-1 10, D1 antagonist 35, D1 potentiator -4, D1 ag 3 and TRHR agonist-1 0.
`COC(=O)c1ccc(/C=C/c2nc3ccccc3c(=O)[nH]2)cc1` gave TRHR enhancer-1 -6, D1 antagonist -12, D1 potentiator 4, D1 ag 0, TRHR agonist-1 38*, TRHR enhancer-2 -1 and TRHR agonist-2 -1%.
For O=C(NCc1ccccc1Cl)c1ccc(S(=O)(=O)Nc2cccc(C(F)(F)F)c2)cc1 the results were TRHR enhancer-1 12, D1 antagonist 8, D1 potentiator -3, D1 ag 10 and TRHR agonist-1 1.
For CCCN1C(=O)/C(=C/c2ccc(N3CCOCC3)cc2)NC1=S the results were TRHR enhancer-1 13, D1 antagonist 5, D1 potentiator -1, D1 ag 132*, TRHR agonist-1 48*, TRHR enhancer-2 inconclusive and TRHR agonist-2 16µM*.
For c1ccc(Cc2nnc3sc(-c4cccnc4)nn23)cc1 the results were TRHR enhancer-1 9, D1 antagonist -7, D1 potentiator 7, D1 ag 5 and TRHR agonist-1 0.
`O=C(CSc1nc2[nH]ncc2c(=O)[nH]1)Nc1ccccc1F` gave TRHR enhancer-1 7, D1 antagonist -19, D1 potentiator -6, D1 ag 2 and TRHR agonist-1 0.
CC(C)c1ccc(C(=O)NCCCN2CCOCC2)cc1 was read as TRHR enhancer-1 -3, D1 antagonist -19, D1 potentiator -1, D1 ag 3 and TRHR agonist-1 0.
Screening CC(=O)c1cccc(NS(=O)(=O)c2c(C)noc2C)c1 returned TRHR enhancer-1 -5, D1 antagonist -29, D1 potentiator -2, D1 ag 3 and TRHR agonist-1 0.
`Cc1ncoc1C(=O)N1CCCC(CCC(=O)NCc2ccccc2F)C1` (stereo unspecified) gave TRHR enhancer-1 45*, D1 antagonist 6, D1 potentiator -3, D1 ag 0, TRHR agonist-1 0, TRHR enhancer-2 -7 and TRHR agonist-2 1%.
For COc1cc(Cl)c(C)cc1N1C(=O)CN(Cc2ccccc2)C1=S the results were TRHR enhancer-1 -6, D1 antagonist -10, D1 potentiator -9, D1 ag 4, TRHR agonist-1 91*, TRHR enhancer-2 -4 and TRHR agonist-2 0%.
CCCCNC(=O)c1cn(-c2ccc(OCC)cc2)c(=O)c2cc(OC)c(OC)cc12 was read as TRHR enhancer-1 47*, D1 antagonist 12, D1 potentiator -5, D1 ag 2, TRHR agonist-1 1, TRHR enhancer-2 5 and TRHR agonist-2 1%.
S=C(NCc1ccco1)Nc1ccc(N2CCOCC2)cc1 was read as TRHR enhancer-1 53*, D1 antagonist -6, D1 potentiator -6, D1 ag 3, TRHR agonist-1 1, TRHR enhancer-2 -3 and TRHR agonist-2 0%.
For Cc1nn(C)cc1S(=O)(=O)Nc1ncccn1 the results were TRHR enhancer-1 41*, D1 antagonist 1, D1 potentiator -4, D1 ag 0, TRHR agonist-1 2, TRHR enhancer-2 0 and TRHR agonist-2 6%.
O=Cc1c(NCc2ccco2)nc2ccccn2c1=O was read as TRHR enhancer-1 46*, D1 antagonist -1, D1 potentiator -3, D1 ag 0, TRHR agonist-1 0, TRHR enhancer-2 -7 and TRHR agonist-2 4%.
